We go through 49 compounds from PMC12670160, “A drug-repurposing screen of FDA- and EMA-approved drugs identifies two NF-κB inhibitors active against eumycetoma” (Journal of Antimicrobial Chemotherapy, 2025).

The structures appear in SMILES notation. Counter-ions that a name gives are not always drawn. Screen size: about 5,300 compounds; about 130 (2.5%) showed an effect of 50% or more. Only a selection was taken, and strong results are over-represented in it overall.

This experiment deals with M. mycetomatis strain mm55. The note with it: primary screen, metabolic activity vs growth control; 96 h, 2 µM; inhibitor.
For the compound `Nc1nc(O)c2ncn(COC(CO)CO)c2n1` [ONC0003983, ganciclovir hydrate], the “% viability” value was found to be 92.25%.
Consider `CC(C)(S)C(=O)N[C@@H](CS)C(=O)O` [ONC0003276, bucillamine], for which the “% viability” value was determined as 45.36%.
Next, `c1ccc(C(O[C@@H]2CCCN(CCc3ccc4c(c3)OCO4)C2)c2ccccc2)cc1` [ONC0003094, zamifenacin]: 77.83%; `O=C(Nc1ccc(Cl)cc1)Nc1ccc(Cl)c(Cl)c1` [ONC0003407, triclocarban]: 109.1%; `COC(=O)[C@H]1[C@@H](C)[C@@H](OC)C=CO[C@@]2(C)Oc3c(C)c(O)c4c(O)c(cc(O)c4c3C2=O)NC(=O)/C(C)=C\C=C/[C@@H](C)[C@@H](O)[C@@H](C)[C@H](O)[C@@H]1C` [ONC0003453, rifamycin sv sodium salt]: 53.39%.
`O=C(O)Cc1ccc(OCc2ccccc2)c(Cl)c1` [ONC0002166, benzofenac]: the “% viability” value worked out at 78.33%.
Take `COc1ccc2c(NC(=O)Nc3cccc(C(F)(F)F)n3)ccnc2c1` [ONC0002529, a1070722]: the “% viability” value came to 76.76%.
On to `CCC(O)(CC(N)=O)c1ccccc1` (stereo not shown) [ONC0003599, 3hydroxy3phenylpentanamide], for which the “% viability” value was found to be 105.2%.
Next, `Cc1c(N)nc([C@H](CC(N)=O)NC[C@H](N)C(N)=O)nc1C(=O)N[C@H](C(=O)N[C@H](C)[C@@H](O)[C@H](C)C(=O)N[C@H](C(=O)NCCc1nc(-c2nc(C(=O)NCCC[S+](C)C)cs2)cs1)[C@@H](C)O)[C@@H](O[C@@H]1O[C@@H](CO)[C@@H](O)[C@H](O)[C@@H]1O[C@H]1O[C@H](CO)[C@@H](O)[C@H](OC(N)=O)[C@@H]1O)c1c[nH]cn1` [ONC0004316, bleomycin sulfate]: 4.137%; `COc1cc2c(NC3CCN(C)CC3)nc(N3CCCN(C)CC3)nc2cc1OCCCN(C)C` [ONC0000276, unc0224]: 85.54%.
Next, `O=C(O)/C=C\c1c[nH]cn1` [ONC0002668, cisurocanic acid]: 45.73%; `CN1CCN(C(=O)C2C(C(=O)O)[C@@H]3CC[C@H]2O3)CC1` (stereo partly shown) [ONC0001871, lb100]: 109.3%.
The value for `O=C(O)c1cc(/N=N/c2ccc(S(=O)(=O)Nc3ccccn3)cc2)ccc1O` [ONC0000599, sulfasalazine] was 109.1%; that for `c1ccc(-c2ncc(CN3CCN(c4ncccn4)CC3)[nH]2)cc1` [ONC0000007, ngd941] was 130.5%.
`OC[C@H]1O[C@H](O[C@H]2[C@H](O)[C@@H](O)[C@H](O)O[C@@H]2CO)[C@H](O)[C@@H](O)[C@@H]1O` [ONC0000327, dmaltose]: the “% viability” value was 54.64%.
In the case of `C[N+]1(C)CCC(=C(c2ccccc2)c2ccccc2)CC1` [ONC0004508, diphemanil methylsulfate], the “% viability” value came out at 48.99%.
As to `CCO/N=C(/C(=O)N[C@@H]1C(=O)N2C(C(=O)O)=C(Sc3nc(-c4cc[n+](C)cc4)cs3)CS[C@H]12)c1nsc(NP(=O)(O)O)n1` [ONC0002991, ceftarolinefosamil], the “% viability” value was 80.17%.
Next, `Cc1ccc(C(C)C)c(OC=C2NCCN2)c1` [ONC0005561, tymazoline]: 90.75%; `CC(COc1ccccc1)NC(C)[C@H](O)c1ccc(O)cc1` (stereo partly shown) [ONC0000598, isoxsuprine hydrochloride]: 84.27%; `CN1CC[C@@]2(C)c3cc(O)ccc3N(C)[C@@H]12` [ONC0002771, eseroline]: 104.2%.
The value for `Cc1c(C(=O)NCc2cccnc2)nn(-c2ccc(Cl)cc2Cl)c1-c1ccc(Cl)cc1` [ONC0001432, mj15] was 60.06%.
The value for `O=C(CC1CC(c2ccc(F)cc2F)=NO1)N1CCOCC1` (stereo not shown) [ONC0000237, cpsi1306] was 89.07%; that for `COc1cc(O)c2c(c1)C(=O)c1cc(C)cc(O)c1C2=O` [ONC0004501, rheochrysidin physcione] was 41.39%; that for `CC[C@]1(O)C[C@H]2CN(CCc3c([nH]c4ccccc34)[C@@](C(=O)OC)(c3cc4c(cc3OC)N(C)[C@H]3[C@@](O)(C(N)=O)[C@H](O)[C@]5(CC)C=CCN6CC[C@]43[C@@H]65)C2)C1` [ONC0000288, vindesine sulfate] was 94.86%.
Regarding `CC(C)(C)[C@@]1(O)CCN2C[C@@H]3c4ccccc4CCc4cccc(c43)[C@H]2C1` [ONC0002006, butaclamolhcl], the “% viability” value came to 90.12%.
As for `CCCC(=O)Nc1ccc(OCC(O)CNC(C)C)c(C(C)=O)c1` (stereo not shown) [ONC0003369, acebutolol hydrochloride], the “% viability” value was found to be 44.26%.
The value for `CC(C)[C@H](N)C(=O)OCCOCn1cnc2c(=O)[nH]c(N)nc21` [ONC0004144, valacyclovir hydrochloride] was 101.2%.
In the case of `CCOC(=O)Nc1nc2ccccc2[nH]1` [ONC0004223, lobendazole], the “% viability” value turned out to be 137.9%.
With `Cc1coc2c1C(=O)C(=O)c1c-2ccc2c1CCCC2(C)C` [ONC0005254, tanshinone iia tanshinone b], the “% viability” value is recorded as 103.2%.
Consider `CC1=CC(=O)NS(=O)(=O)O1` [ONC0005569, acesulfame potassium], for which the “% viability” value amounted to 46%.
Regarding `NC1=N[C@H]2[C@H](CCCCC(=O)O)SC[C@H]2N1` [ONC0003635, 2iminobiotin], the “% viability” value came to 86.51%.
Next, `Oc1c(Br)cc(Br)c2cccnc12` [Broxyquinoline]: 5.699%; `CCNC(=O)[C@@H]1CCCN1C(=O)[C@H](CCCNC(=N)N)NC(=O)[C@H](CC(C)C)NC(=O)[C@@H](C)NC(=O)[C@H](Cc1ccc(O)cc1)NC(=O)[C@H](CO)NC(=O)[C@H](Cc1c[nH]c2ccccc12)NC(=O)[C@H](Cc1c[nH]cn1)NC(=O)[C@@H]1CCC(=O)N1` [ONC0002202, alarelin acetate]: 212.3%.
For the compound `C[C@]12CC[C@@H]3c4ccc(O)cc4CC[C@H]3[C@@H]1CC[C@@H]2O` [ONC0000707, estradiol], the “% viability” value is recorded as 85.31%.
The value for `CC[C@@]1(O)C(=O)OCc2c1cc1n(c2=O)Cc2c-1nc1cc(F)c(C)c3c1c2[C@@H](N)CC3.CS(=O)(=O)O` [ONC0003668, exatecan mesylate] was 59.4%; that for `CN1CCN(CCCN2c3ccccc3Sc3ccc(C(F)(F)F)cc32)CC1` [ONC0003239, trifluoperazine hydrochloride] was 119.8%; that for `CO[C@H](C(=O)[C@@H](O)[C@@H](C)O)[C@@H]1Cc2cc3cc(O[C@H]4C[C@@H](O[C@H]5C[C@@H](O)[C@H](O)[C@@H](C)O5)[C@@H](O)[C@@H](C)O4)c(C)c(O)c3c(O)c2C(=O)[C@H]1O[C@H]1C[C@@H](O[C@H]2C[C@@H](O[C@H]3C[C@](C)(O)[C@H](O)[C@@H](C)O3)[C@H](O)[C@@H](C)O2)[C@H](O)[C@@H](C)O1` [ONC0003516, plicamycin mithramycin] was 50.92%.
With `N[C@H](Cc1c[nH]cn1)C(=O)O` [ONC0001939, dhistidine], the “% viability” value is 75.44%.
In the case of `CC(=O)OC1[C@@H](N2CC[N+](C)(C)CC2)C[C@H]2[C@@H]3CC[C@H]4C[C@H](OC(C)=O)[C@@H](N5CC[N+](C)(C)CC5)C[C@]4(C)[C@H]3CC[C@]12C` (stereo partly shown) [ONC0001992, pipecuronium], the “% viability” value is 103.5%.
Turning to `O=C(O)CCC(=O)O` [ONC0003714, succinic acid], the “% viability” value was 98.68%.
Next, `COc1cccc2c1C(=O)c1c(O)c3c(c(O)c1C2=O)C[C@@](O)(C(=O)CO)C[C@@H]3O[C@H]1C[C@H](N)[C@@H](O)[C@H](C)O1` [ONC0004636, epirubicin hydrochloride]: 92.65%; `CCOC(=O)Nc1cc2c(c(N)n1)NC(c1ccccc1)=C(C)N2` [ONC0002128, mivobulin]: 3.846%.
As to `COC(=O)[C@@]12OC[C@]34[C@H]([C@@H](O)[C@@H]1O)[C@@]1(C)CC(=O)C(O)=C(C)[C@@H]1C[C@H]3OC(=O)[C@H](OC(=O)/C=C(\C)C(C)C)[C@@H]24` [ONC0001105, bruceantin], the “% viability” value was determined as 72.53%.
`CN1CCN(C(=O)c2nc3cc(Cl)ccc3[nH]2)CC1` [ONC0003559, jnj10191584]: the “% viability” value stood at 96.39%.
The value for `CCCCCCCCCCCCCCCCCC(=O)OCC(O)[C@H]1OC[C@H](O)[C@H]1O` (stereo partly shown) [ONC0002989, sorbitanmonostearate] was 79.74%; that for `CCn1c(-c2nonc2N)nc2cnc(Oc3cccc(NC(=O)c4ccc(OCCN5CCOCC5)cc4)c3)cc21` [ONC0002474, gsk269962] was 46.2%.
For the compound `COc1cc2c(Nc3ccc(NC(=O)c4ccccc4)cc3)ncnc2cc1OCCCN1CCOCC1` [ONC0003607, zm447439], the “% viability” value is listed as 145.2%.
Take `CCOc1cccc(NC(=O)c2ccc(N3CCCC3)c(C(F)(F)F)c2)c1` [ONC0001854, epptb]: the “% viability” value was found to be 85.67%.
The value for `Cc1nc2ccc(CN(C)c3ccc(C(=O)N[C@@H](CCC(=O)O)C(=O)O)s3)cc2c(=O)[nH]1` [ONC0004884, raltitrexed tomudex] was 134.6%.
